Bioassay records deposited in PubChem by National Center for Advancing Translational Sciences (NCATS).
The list is not random: actives were taken first. Their share in the collection is about 0.5%.
TR SRC2 fluor cs = Texas Red fluorescence interference in TRb-SRC2 counter-screen; 280,000 tested, 0.29% active; TRb/SRC2 Texas Red total fluorescence interference; Potency, µM (series often up to 106 µM), for the others: top-dose fluorescence change, negative = quenching; active means well fitted curve in either direction with a large enough effect; inconclusive means small, poorly fitted or top-dose-only effect; further: potency means the concentration at half of the fitted maximal effect; on the % scale 0 is the no-effect control and ±100 the full control effect
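Human TRb ligand-binding domain at 0.6 uM with 20 nM Texas Red SRC2 peptide in Tris buffer containing 1 uM T3 and 5% DMSO, incubated with compound 5 h at ambient temperature. Total fluorescence (555/632 nm) calculated as parallel + 2 × perpendicular.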
RGS12 GoLoco inh = inhibitors of human Gai1-RGS12 GoLoco interaction (red fluorophore) | P63096 | Gai1:RGS12 GoLoco peptide FP, rhodamine, 10 min | Potency, µM (titrated, usually from 61.6 µM), for inactives: at the top dose activity, negative = inhibition, actives largely listed as inhibitors | 230,000 tested, 0.44% active | AID 880; active means well fitted inhibition curve with a large enough effect, not every such curve was filed as active; inactive means no such curve, though single readings can be large or run the other way; further: potency means the concentration at half of the fitted maximal effect; on the % scale 0 is the no-effect control and ±100 the full control effect; nearly all actives have a fitted effect of over 30% in size
Target sequence (P63096 whole entry, looked up): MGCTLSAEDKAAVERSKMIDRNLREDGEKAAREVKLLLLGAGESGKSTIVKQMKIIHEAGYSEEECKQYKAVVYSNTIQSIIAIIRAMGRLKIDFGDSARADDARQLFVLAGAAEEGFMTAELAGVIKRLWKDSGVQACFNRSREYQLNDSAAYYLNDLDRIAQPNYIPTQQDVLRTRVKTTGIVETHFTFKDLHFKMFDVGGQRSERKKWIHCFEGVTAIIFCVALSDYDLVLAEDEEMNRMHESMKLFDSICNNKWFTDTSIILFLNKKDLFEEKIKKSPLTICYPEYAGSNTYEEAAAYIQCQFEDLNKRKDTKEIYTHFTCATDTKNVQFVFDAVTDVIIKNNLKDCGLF
Menin-MLL TR inh = displaces Texas Red mutant MLL peptide from human menin | Potency, µM (titrated, usually from 61.6 µM), without a hit: at the highest dose FP activity change, negative = inhibition, most hits filed as inhibitors | O00255 | 270,000 tested, 0.23% active | Menin + Texas Red MLL mutant peptide, fluorescence polarization | AID 1768; active means well fitted inhibition curve with a large enough effect in the polarisation, with a control signal flat, not every such curve was filed as active; inconclusive means small, poorly fitted or top-dose-only effect, or effect the other way, or a change in a side signal; inactive means no such curve, though single readings can be large or run the other way; the % refers to the polarisation; further: potency means the concentration at half of the fitted maximal effect; % of control where 0% means no effect
CXXC DNA block = blocks binding of human MLL CXXC domain to DNA | MLL-CXXC / FITC-HOXA9 DNA fluorescence polarization | Potency, µM (highest dose often 115 µM), inactives show top-dose activity change, negative = inhibition, usual class: inhibitors | Q03164 | AID 2662 | 290,000 tested, 0.037% active; active means well fitted inhibition curve with a large enough effect in the polarisation, with a control signal flat, not every such curve was filed as active; inconclusive means small, poorly fitted or top-dose-only effect, or effect the other way, or a change in a side signal; inactive means no such curve, though single readings can be large or run the other way; the % refers to the polarisation; further: potency means the concentration at half of the fitted maximal effect
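Steps: dispense CXXC domain solution (7 uM) → pin compounds or unlabeled HOX-A9 DNA control → 5 min ambient → add FLSN-HOX-A9 solution (50 nM) → spin → 30 min ambient → fluorescence polarization. Tris pH 7.5/NaCl/DTT/BSA buffer.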
Menin MLL FP FL = inhibitors of human menin-MLL interaction, wild-type MLL peptide; FP activity change, % at 61.4 µM; 290,000 tested, under 10 active; Fluorescence polarization, fluorescein-MLL peptide displacement from menin; active means well fitted curve in the direction sought with a large enough effect in the polarisation, not every such curve was filed as active; inconclusive means small, poorly fitted or top-dose-only effect, or effect the other way, or a change in a side signal; inactive means no such curve, though single readings can be large or run the other way; the % refers to the polarisation; further: % of control where 0% means no effect
TRb-SRC2 inh = TRbeta-SRC2 interaction inhibition | Potency, µM (top dose mostly 106 µM), for the others: at the top dose activity change, negative = inhibition, usual class: inhibitors | TRbeta-SRC2 peptide binding, fluorescence polarization; receptor liganded with 1 µM T3 | 280,000 tested, 0.065% active | P10828; active means well fitted inhibition curve with a large enough effect; inconclusive means small, poorly fitted or top-dose-only effect, or effect the other way;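 further: potency means the concentration at half of the fitted maximal effect; plate controls were bound peptide for no effect and peptide without receptor for full effect; nearly all actives have a fitted effect of over 50% in size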
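TRb LBD 0.6 uM + Texas Red SRC2 peptide 20 nM, 1 uM T3, Tris buffer w/ 5% DMSO; compound pinned, 5 h RT; FP read ex 555/em 632; normalized to unbound and bound controls.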
Starred values were filed as active, the others as inactive; ? = inconclusive; . = no result shown; ! = a repeat was not active; [ ] = another dose, or the depositor's remark.

SMILES	TR SRC2 fluor cs	RGS12 GoLoco inh	Menin-MLL TR inh	CXXC DNA block	Menin MLL FP FL	TRb-SRC2 inh
Cc1ccc(NC(=O)CCCCCCCCCCC2COCCO2)c(C)c1 (stereo not drawn)	0.025µM*[quencher]	-9%	-6%	-12%	3	?
O=C(/C=C/Nc1ccccc1F)c1cccs1	-2%	8.9µM*	4%	29%	9	-14%
Cc1ccc(C)c(CNC(=O)c2cnc3sc(N4CCCC4)nn3c2=O)c1	-6%	.	.	.	.	2%
Cc1ccc(Cl)cc1Cl	-5%[201 µM]	.	.	.	.	-8%[201 µM]
N#Cc1sc2nc(-c3cccs3)cc(-c3ccc(Cl)cc3)c2c1N	3%	10%	25µM*	-10%	?	0%
CCOC(=O)C(=Cc1ccc(Br)cc1)C(=O)OCC	-2%	25%	28µM*	-7%	4	-4%
CCCCN(CCCC)CCCC	-3%[201 µM]	.	.	.	.	0%[201 µM]
CCN1C(=O)/C(=C/C=C2/Sc3ccc4ccccc4c3N2CCO)SC1=S	22%	235%	?	57%	?	19%
O=Cc1ccccc1Cl	-2%	-4%	.	.	.	1%
Cc1c2c(c(O)c3c(O)cccc13)C(=O)O[C@H]2C1C(N(C)C)C(O)=C(C(N)=O)C(=O)[C@H]1O (stereo partly drawn)	22µM*[quencher]	.	?	.	0	?
CCc1cccc(C)c1NC(=O)c1cn2c3c(ccc(Cl)c3c1=O)OC(C)C2 (stereo not drawn)	100µM*[quencher]	.	.	.	.	-19%
Cc1cc2cc(CNS(=O)(=O)c3ccccc3)ccc2n1C	50µM*[fluorescent]	-16%	?	-1%	?	45µM*
CCc1ccccc1NC(=O)CN1C(=O)c2cccnc2Oc2ccc(Cl)cc21	14µM*[quencher]	.	.	.	.	-6%
COc1ccc(NS(=O)(=O)c2cccs2)cn1	0%	-4%	6%	-3%	-9	-6%
CC(C)CCCCCCc1ccc(OCCOCCO)cc1	2%[201 µM]	.	.	.	.	6%[201 µM]
COC(=O)c1cccc(C)c1S(=O)(=O)NC(=O)Nc1nc(OCC(F)(F)F)nc(N(C)C)n1	-1%[201 µM]	.	.	.	.	-3%[201 µM]
COc1ccc2nc(SCC(=O)Nc3ccc(S(=O)(=O)N4CCCC4)cc3)c(C#N)cc2c1	-2%	18%	16µM*	28%	13	0%
C[N+]1(CC(=O)OCCCc2ccccc2)CCOCC1	-7%	13µM*	-15%	-2%	-1	-10%
Cc1ccc(N=Nc2c(O)ccc3ccccc23)c([N+](=O)[O-])c1	3%[201 µM]	.	.	.	.	-6%[201 µM]
CCOC(=O)C1CCCN(C(=O)Cn2cnc3c2c(=O)n(C)c(=O)n3C)C1 (stereo not drawn)	-4%	-6%	-7%	5%	3	0%
OC1CCCCCCCCCCC1	-3%[201 µM]	.	.	.	.	1%[201 µM]
Cc1ccc2c(c1)S/C(=C/c1ccc[n+](C)c1)N2CCO	-1%	8.9µM*	-18%	-4%	17	4%
CCOC(=O)c1c(C)oc2nc(C)nc(NCCCN3CCN(c4cccc(C)c4)C(C)C3)c12 (stereo not drawn)	45µM*[quencher]	.	.	.	.	-10%
O=C(/C=C/c1ccc(O)c(O)c1)O[C@H](Cc1ccc(O)c(O)c1)C(=O)O	25µM*[quencher]	16µM*	.	-5%	9	?
Cc1ccc(C)c(NC(=O)C(Cc2ccccc2)N2Cc3ccccc3C2=O)c1 (stereo not drawn)	126µM*[quencher]	.	.	.	.	-21%
SMILES	TR SRC2 fluor cs	RGS12 GoLoco inh	Menin-MLL TR inh	CXXC DNA block	Menin MLL FP FL	TRb-SRC2 inh
Oc1ccc(Nc2ccccc2)cc1	-3%[201 µM]	.	.	.	.	9%[201 µM]
O=C1/C(=C/c2cccs2)Cc2ccccc21	-8%	.	26%	7%	9	-1%
C[n+]1cccc(CNC(=O)/C=N/O)c1	2%	14µM*	.	-3%	-1	5%
CCOc1ccccc1-n1nnnc1SCC(=O)Nc1cc(C)on1	0%	11%	23%	1%	6	4%
N#Cc1sc2nc(-c3ccccc3)cc(C(F)(F)F)c2c1N	0%	-9%	18%	6%	4	4%
Cc1ccccc1OCC(=O)NCC(c1ccc(Cl)cc1)N1CCCCC1 (stereo not drawn)	-10%	.	.	.	.	-2%
O=C(Nc1nnc(S(=O)(=O)N2CCCCCC2)s1)c1ccccc1Br	-2%	.	8%	-12%	-4	-9%
COc1ccccc1CNC(=O)CCCn1c(=O)c2ccccc2n(Cc2ccc(F)cc2)c1=O	5%	.	.	.	.	3%
Cc1cc(=O)n2[nH]c(-c3ccsc3-n3c(C)ccc3C)cc2n1	-12%	32%	.	-1%	?	-1%
Cc1cccc(N2CCN(S(=O)(=O)c3ccc(S(=O)(=O)N4CCCC4)cc3)CC2)c1C	1%	2%	-5%	-5%	2	-2%
CC(C)COCC(CN(Cc1ccccc1)c1ccccc1)N1CCCC1 (stereo not drawn)	0%	11µM*!	?	8%	3	-2%
COc1cc(NC(=O)COC(=O)CNC(=O)c2ccc(C)cc2)c(C)cc1[N+](=O)[O-]	10µM*[quencher]	-10%	30%	5%	-4	-25%[53 µM]
CC(C)C(=O)N(Cc1ccccc1)c1ccccn1	2%	8%	0%	-5%	4	-3%
NC(=O)SCC(=O)Nc1ccc(Cl)cc1	0%	8%	2%	21%	6	0%
CCC(C)OC(=O)N1CCCCC1CCO (stereo not drawn)	-10%[201 µM]	.	.	.	.	-8%[201 µM]
CCn1c(C(=O)N2CCC(C(=O)NCCc3ccc(OC)cc3OC)CC2)cc2sccc21	22µM*[quencher]	.	.	.	.	-10%
CCCCCCc1ccc(N)cc1	1%[201 µM]	.	.	.	.	-8%[201 µM]
CCOC(=O)/C(C(=O)Nc1ccccc1Cl)=C1/NC(C)(C)Cc2ccccc21	-2%	2%	-3%	6%	2	-19%
COc1ccc(OC)c(-c2c3cc(O)c(=O)cc-3oc3cc(O)c(O)cc23)c1	45µM*[fluorescent]	10µM*	?	?	?	25µM*
CCn1c2c(c(=O)n3ncc(C(=O)Nc4ccc(OC(F)(F)F)cc4)c13)CN(Cc1ccc(OC)cc1)CC2	1%	.	.	.	.	2%
C=C[C@]1(C)Cc2occ(C)c2C[C@H]1C(=C)C(=O)O	-1%	-3%	-9%	.	3	-1%
C[Si]1(C)O[Si](C)(C)O[Si](C)(C)O[Si](C)(C)O[Si](C)(C)O1	-2%[201 µM]	.	.	.	.	-3%[201 µM]
